Experimental data taken from PubChem BioAssay (NCATS).
Values without a mark were called inactive. Inconclusive results are not listed. Active and inactive are the calls of the source. Unless noted, calls follow the shape of the dose curve; as a rule, active = well fitted curve in the direction sought with a large enough effect; inconclusive = small, poorly fitted or top-dose-only effect, or another doubt; inactive = no such curve, though single readings can be large; an effect the other way counts as inactive or inconclusive.

Columns and labels:
[1] = biological target: Lysosomal acid glucosylceramidase (Homo sapiens) (UniProt P04062); test: Glucocerebrosidase-p2 (AID 348; in the data active = potency below about 10 µM; also: potency is read from the fitted curve at half-maximal effect); details: purified GBA, blue fluorogenic substrate, 40 min
Summary of the method: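 Normal human glucocerebrosidase (0.2 nM) with blue fluorogenic substrate (80 uM final) in citrate/phosphate pH 5.9 with 10mM sodium taurocholate, 0.01% tween-20; 40 min RT, NaOH/glycine stop; fluorescence Ex 365/Em 440; AC50 from a titration from 0.6 nM upwards.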

[2] = AP1 Signaling Pathway (AID 357; active = well fitted curve in either direction with a large enough effect, not every such curve was filed as active;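 also: ME-180 reporter cells stimulated with EGF at its EC50 level; % is scaled to controls: 0 for no effect and ±100 for the full control effect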); details: ME-180 AP-1-bla reporter, EGF-induced, beta-lactamase ratio, 5 h; at 7.69 µM (top of the series) unless noted
Summary of the method: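 AP-1-bla ME-180 cells, Opti-MEM + 0.5% dialyzed FBS, plated overnight 37 °C. Cpd titration + EC50 EGF, 5 h 37 °C. CCF4 2.5 h RT; ex 405, em 460/530 ratio → %activity, AC50.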

[3] = biological target: Cytochrome P450 1A2 (Homo sapiens) (UniProt P05177); test: p450-cyp1a2 (AID 410; calls by dose curve;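 also: -100% = full effect of reference inhibitor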)
Summary of the method: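 O-Demethylation of luciferin 6' methyl ether by human CYP1A2 is monitored as luciferase luminescence. Substrate sits at Km (100uM); enzyme is 20nM. Values are scaled to 57 uM furafylline as maximal inhibition.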

[4] = NFAT Signaling Pathway (AID 444; active = well fitted curve in either direction with a large enough effect, not every such curve was filed as active;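 also: carbachol stimulus at about its EC50 of 1 µM final; % is scaled to controls: 0 for no effect and ±100 for the full control effect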); details: Jurkat NFAT-bla M1, carbachol, beta-lactamase ratio, 5 h; at 7.69 µM (top of the series) unless noted
Summary of the method: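 Read-out: CCF4 FRET ratio (460 nm/530 nm) after 1 h RT dye loading, used for %activity and AC50 from titration series. Cells: Jurkat NFAT-β-lactamase/M1 line, treated with compound plus 1 uM carbachol for 5 h, 37 °C.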

[5] = Stat Signaling Pathway (AID 446; active = well fitted curve in either direction with a large enough effect, not every such curve was filed as active;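 also: ME-180 cervical cancer cells given 40 pM IL-6 alongside compound; SIE-controlled beta-lactamase reporter measured as 460/530 nm FRET emission ratio; % is scaled to controls: 0 for no effect and ±100 for the full control effect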); details: ME-180 (cervical carcinoma) SIE beta-lactamase reporter, IL-6 stimulated, 5 h; at 7.69 µM (top of the series) unless noted
Summary of the method: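 FRET read-out (405 nm excitation, 460/530 nm emission) of a beta-lactamase reporter under a STAT-inducible element in ME-180 cervical carcinoma cells. Cells with compound receive 40 pM IL-6 for 5 h. Values are normalised to AC90 stimulation and AC90 JAK-inhibitor controls.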

[6] = biological target: Glucocorticoid receptor (Homo sapiens) (UniProt P04150); test: GR-GFP Redistribution (AID 450;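 active = compounds whose dose series gives a full or clear partial fitted curve of increased nuclear translocation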; also: potency is read from the fitted curve at half-maximal effect); details: U2OS GR-GFP nuclear translocation, laser cytometry, 2 h
[7] = biological target: Glucocorticoid receptor (Homo sapiens) (UniProt P04150); test: GR-EFC Redistribution (AID 451; calls by dose curve; also: potency is read from the fitted curve at half-maximal effect); details: CHO-K1 GR-EFC translocation, beta-gal luminescence, 2 h
Summary of the method: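 Translocation of GR-ED fusion to nuclear EA restores b-gal, read by luminescence after 1 h room-temperature detection. Engineered CHO-K1 biosensor cells, 1,000/well, exposed 2 h at 37 C to titrations up to 46 uM final.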

[8] = biological target: Mitogen-activated protein kinase 10 (Mus musculus) (UniProt Q61831); test: JNK3 AlphaScreen Assay (AID 530; active = well fitted curve in either direction with a large enough effect, not every such curve was filed as active;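 also: kinase came from lysate of stimulated human HepG2 cells; signal reports phosphorylation of biotinylated GST-cJun 1-79 at Ser73 with 10 µM ATP; % is scaled to controls: 0 for no effect and ±100 for the full control effect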)
Summary of the method: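 qHTS titrations with 15 min compound pre-incubation before adding ATP (10 uM final). Read-out: AlphaScreen of Ser73-phosphorylated biotin-GST-cJun using HepG2 lysate JNK3 activated by IL-1β and TNFα.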

[9] = biological target: 3',5'-cyclic-AMP phosphodiesterase 4B (Homo sapiens) (UniProt Q07343); test: qHTS Assay for Inhibitors of PDE-IV (AID 607; active = well fitted activation curve with a large enough effect in the main read-out, with a control signal flat, not every such curve was filed as active; also: % of control where 0% means no effect)
Summary of the method: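 Cell-based read-out of cAMP via a modified cyclic nucleotide-gated channel and membrane potential dye (535/590 nm) in HEK293 cells expressing PDE4 endogenously. Compounds tested up to 22.9 uM final; 100 uM RO 20-1724 reference.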

[10] = biological target: Luciferin 4-monooxygenase (Photinus pyralis) (UniProt P08659); test: Biochemical firefly luciferase enzyme assay for NPC (AID 624030);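 also: purified P. pyralis luciferase at 10 nM with luciferin and ATP substrate; 0% = DMSO and -100% = full luciferase inhibition by PTC124 control; nearly all actives have a fitted effect of over 70% in size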
Summary of the method: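 Direct inhibition of firefly luciferase enzyme (10 nM final, 50 mM Tris Acetate) assessed by luminescence within 5 minutes. Percent activity scaled between DMSO and PTC124 positive control, with concentration-effect curves classified by fit quality and response.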

[11] = S16 Schwann cell viability assay (CellTiter-Glo assay) (AID 624031);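 also: native untransfected S16 rat Schwann cells; plate controls were DMSO-treated cells for no effect and cell-free wells for full effect; nearly all actives have a fitted effect of over 70% in size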
Summary of the method: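 Counter-screen for cytotoxicity: parental S16 rat Schwann cells lacking the PMP22 reporters, treated 24 h with compound, viability from cellular ATP by CellTiter-Glo luminescence, normalized to DMSO (0%) and no-cell wells.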

[12] = S16 Schwann cell PMP22 intronic element beta-lactamase assay (AID 624044; calls by dose curve;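 also: 0% = DMSO and -100% = potassium clavulanate positive control; nearly all actives have a fitted effect of over 15% in size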)
Summary of the method: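 Beta-lactamase reporter under a PMP22 intronic regulatory element in stable S16 rat Schwann cells; 24 h compound exposure. 460 nm blue signal normalized between DMSO (0%) and potassium clavulanate, with 535 nm FRET tracking viability; curves classed by r2 and response.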

[13] = qHTS profiling for inhibitors of Plasmodium falciparum proliferation (AID 504749); also: potency is read from the fitted curve at half-maximal effect; nearly all actives have a fitted effect of over 60% in size; details: P. falciparum in erythrocytes, SYBR Green DNA, 72 h
Summary of the method: (§1)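 SYBR Green fluorescence of parasite DNA, read after lysis and overnight dark incubation, measured growth over 72 h in erythrocyte culture at 0.3% parasitemia and 2.5% hematocrit. Data normalised to DMSO and 0.29 uM artemisinin, with plate-drift correction.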

3D7 = test: as above; details: P. falciparum in erythrocytes, SYBR Green DNA, 72 h; series mostly up to 28.7 µM
Summary of the method: as §1

7G8 = test: as above; details: P. falciparum in erythrocytes, SYBR Green DNA, 72 h; series mostly up to 28.7 µM
Summary of the method: as §1

AA1029 = test: as above; details: P. falciparum in erythrocytes, SYBR Green DNA, 72 h; series mostly up to 28.7 µM
Summary of the method: as §1

AS120 = test: as above; details: P. falciparum in erythrocytes, SYBR Green DNA, 72 h; series mostly up to 28.7 µM
Summary of the method: as §1

ATS95 = test: as above; details: P. falciparum in erythrocytes, SYBR Green DNA, 72 h; series mostly up to 28.7 µM
Summary of the method: as §1

C2A = test: as above; details: P. falciparum in erythrocytes, SYBR Green DNA, 72 h; series mostly up to 28.7 µM
Summary of the method: as §1

CP185 = test: as above; details: P. falciparum in erythrocytes, SYBR Green DNA, 72 h; series mostly up to 28.7 µM
Summary of the method: as §1

CP191 = test: as above; details: P. falciparum in erythrocytes, SYBR Green DNA, 72 h; series mostly up to 28.7 µM
Summary of the method: as §1

CP192 = test: as above; details: P. falciparum in erythrocytes, SYBR Green DNA, 72 h; series mostly up to 28.7 µM
Summary of the method: as §1

CP194 = test: as above; details: P. falciparum in erythrocytes, SYBR Green DNA, 72 h; series mostly up to 28.7 µM
Summary of the method: as §1

CP201 = test: as above; details: P. falciparum in erythrocytes, SYBR Green DNA, 72 h; series mostly up to 28.7 µM
Summary of the method: as §1

CP203 = test: as above; details: P. falciparum in erythrocytes, SYBR Green DNA, 72 h; series mostly up to 28.7 µM
Summary of the method: as §1

CP211 = test: as above; details: P. falciparum in erythrocytes, SYBR Green DNA, 72 h; series mostly up to 28.7 µM
Summary of the method: as §1

CP215 = test: as above; details: P. falciparum in erythrocytes, SYBR Green DNA, 72 h; series mostly up to 28.7 µM
Summary of the method: as §1

CP217 = test: as above; details: P. falciparum in erythrocytes, SYBR Green DNA, 72 h; series mostly up to 28.7 µM
Summary of the method: as §1

CP237 = test: as above; details: P. falciparum in erythrocytes, SYBR Green DNA, 72 h; series mostly up to 28.7 µM
Summary of the method: as §1

CP238 = test: as above; details: P. falciparum in erythrocytes, SYBR Green DNA, 72 h; series mostly up to 28.7 µM
Summary of the method: as §1

CP247 = test: as above; details: P. falciparum in erythrocytes, SYBR Green DNA, 72 h; series mostly up to 28.7 µM
Summary of the method: as §1

CP250 = test: as above; details: P. falciparum in erythrocytes, SYBR Green DNA, 72 h; series mostly up to 28.7 µM
Summary of the method: as §1

CP252 = test: as above; details: P. falciparum in erythrocytes, SYBR Green DNA, 72 h; series mostly up to 28.7 µM
Summary of the method: as §1

CP256 = test: as above; details: P. falciparum in erythrocytes, SYBR Green DNA, 72 h; series mostly up to 28.7 µM
Summary of the method: as §1

Chain of Glucocorticoid receptor (Homo sapiens) (P04150 whole entry, looked up, the tested form may be a part): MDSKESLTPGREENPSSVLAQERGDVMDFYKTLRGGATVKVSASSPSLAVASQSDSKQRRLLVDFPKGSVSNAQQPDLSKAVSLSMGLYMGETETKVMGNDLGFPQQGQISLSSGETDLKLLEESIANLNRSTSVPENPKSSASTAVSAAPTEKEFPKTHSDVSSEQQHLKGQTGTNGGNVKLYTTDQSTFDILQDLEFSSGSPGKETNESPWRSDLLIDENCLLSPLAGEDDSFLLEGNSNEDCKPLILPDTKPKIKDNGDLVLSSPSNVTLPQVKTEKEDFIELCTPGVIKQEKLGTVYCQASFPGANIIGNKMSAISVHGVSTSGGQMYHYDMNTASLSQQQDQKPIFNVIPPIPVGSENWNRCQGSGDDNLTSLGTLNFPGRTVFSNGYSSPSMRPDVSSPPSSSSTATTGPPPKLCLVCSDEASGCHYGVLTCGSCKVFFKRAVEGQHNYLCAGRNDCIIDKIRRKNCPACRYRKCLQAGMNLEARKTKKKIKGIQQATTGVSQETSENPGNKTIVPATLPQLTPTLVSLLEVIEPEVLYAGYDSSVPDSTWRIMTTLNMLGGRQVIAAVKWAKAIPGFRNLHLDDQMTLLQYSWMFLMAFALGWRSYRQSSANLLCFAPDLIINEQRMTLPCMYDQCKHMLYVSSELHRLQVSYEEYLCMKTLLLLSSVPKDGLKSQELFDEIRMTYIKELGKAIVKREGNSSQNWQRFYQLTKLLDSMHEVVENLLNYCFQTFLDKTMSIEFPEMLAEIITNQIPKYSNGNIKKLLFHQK
Chain of Luciferin 4-monooxygenase (Photinus pyralis) (P08659 whole entry, looked up): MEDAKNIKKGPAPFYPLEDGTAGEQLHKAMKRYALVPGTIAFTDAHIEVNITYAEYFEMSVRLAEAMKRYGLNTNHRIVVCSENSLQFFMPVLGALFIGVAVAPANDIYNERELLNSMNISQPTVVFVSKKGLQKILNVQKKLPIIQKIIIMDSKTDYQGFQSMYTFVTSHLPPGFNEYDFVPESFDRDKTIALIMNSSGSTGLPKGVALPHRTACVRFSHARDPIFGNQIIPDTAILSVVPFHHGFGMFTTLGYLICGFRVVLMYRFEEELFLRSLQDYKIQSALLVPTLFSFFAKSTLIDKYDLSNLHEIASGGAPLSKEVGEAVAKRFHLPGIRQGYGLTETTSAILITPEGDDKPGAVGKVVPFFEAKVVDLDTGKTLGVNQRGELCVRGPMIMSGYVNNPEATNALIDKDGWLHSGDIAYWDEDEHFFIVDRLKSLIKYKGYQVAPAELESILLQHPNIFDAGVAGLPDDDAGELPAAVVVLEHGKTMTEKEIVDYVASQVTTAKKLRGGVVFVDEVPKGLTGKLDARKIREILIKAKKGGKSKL
Chain of Cytochrome P450 1A2 (Homo sapiens) (P05177 whole entry, looked up): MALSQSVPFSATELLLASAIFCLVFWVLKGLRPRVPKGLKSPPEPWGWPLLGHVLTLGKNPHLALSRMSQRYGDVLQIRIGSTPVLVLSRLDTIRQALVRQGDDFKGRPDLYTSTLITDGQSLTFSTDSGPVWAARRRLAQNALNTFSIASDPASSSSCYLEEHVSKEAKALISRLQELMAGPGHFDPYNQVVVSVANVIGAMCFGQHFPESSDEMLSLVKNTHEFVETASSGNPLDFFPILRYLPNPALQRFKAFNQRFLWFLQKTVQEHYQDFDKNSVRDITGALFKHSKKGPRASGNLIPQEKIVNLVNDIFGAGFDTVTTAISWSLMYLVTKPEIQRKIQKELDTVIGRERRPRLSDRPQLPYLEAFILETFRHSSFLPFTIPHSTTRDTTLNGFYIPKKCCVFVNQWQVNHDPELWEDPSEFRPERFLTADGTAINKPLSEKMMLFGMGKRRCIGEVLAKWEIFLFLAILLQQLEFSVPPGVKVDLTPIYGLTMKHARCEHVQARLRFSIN
Chain of 3',5'-cyclic-AMP phosphodiesterase 4B (Homo sapiens) (Q07343 whole entry, looked up): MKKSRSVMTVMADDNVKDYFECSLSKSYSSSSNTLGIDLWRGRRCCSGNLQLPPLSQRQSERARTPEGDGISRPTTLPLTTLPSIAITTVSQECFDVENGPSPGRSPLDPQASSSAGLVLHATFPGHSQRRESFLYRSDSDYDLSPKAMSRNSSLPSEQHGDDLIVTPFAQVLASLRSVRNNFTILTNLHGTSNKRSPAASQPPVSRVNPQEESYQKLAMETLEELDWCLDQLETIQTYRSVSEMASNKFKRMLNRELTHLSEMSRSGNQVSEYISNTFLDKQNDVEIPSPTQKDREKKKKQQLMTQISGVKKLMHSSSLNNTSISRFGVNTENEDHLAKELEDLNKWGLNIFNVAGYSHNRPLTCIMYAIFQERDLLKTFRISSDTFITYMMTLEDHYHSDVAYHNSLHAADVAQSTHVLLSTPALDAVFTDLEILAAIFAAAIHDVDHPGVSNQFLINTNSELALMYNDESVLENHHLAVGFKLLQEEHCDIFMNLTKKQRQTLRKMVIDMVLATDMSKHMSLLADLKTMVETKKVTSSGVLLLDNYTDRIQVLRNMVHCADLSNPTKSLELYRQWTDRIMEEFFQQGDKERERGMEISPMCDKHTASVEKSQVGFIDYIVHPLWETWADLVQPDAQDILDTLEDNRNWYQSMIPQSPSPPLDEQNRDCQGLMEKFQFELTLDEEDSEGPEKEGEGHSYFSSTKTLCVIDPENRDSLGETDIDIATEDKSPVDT
Chain of Lysosomal acid glucosylceramidase (Homo sapiens) (P04062 whole entry, looked up): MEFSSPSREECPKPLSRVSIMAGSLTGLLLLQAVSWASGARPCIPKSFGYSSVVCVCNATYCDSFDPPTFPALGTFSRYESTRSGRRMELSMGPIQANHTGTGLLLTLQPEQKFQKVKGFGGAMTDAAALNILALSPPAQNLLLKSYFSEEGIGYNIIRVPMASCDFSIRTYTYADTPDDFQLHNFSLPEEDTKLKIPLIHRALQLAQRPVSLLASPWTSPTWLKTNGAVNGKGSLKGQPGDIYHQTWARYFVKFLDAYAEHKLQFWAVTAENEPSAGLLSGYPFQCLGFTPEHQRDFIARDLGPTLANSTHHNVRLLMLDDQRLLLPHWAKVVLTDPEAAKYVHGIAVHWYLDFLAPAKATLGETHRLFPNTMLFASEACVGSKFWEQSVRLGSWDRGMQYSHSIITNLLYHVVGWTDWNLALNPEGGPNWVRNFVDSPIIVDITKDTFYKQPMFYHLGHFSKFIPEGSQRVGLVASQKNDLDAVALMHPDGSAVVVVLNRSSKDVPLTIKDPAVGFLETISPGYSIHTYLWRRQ

O=C(O)[C@@H](S)[C@H](S)C(=O)O
Potency [1]: > 11.4 µM
activity change, negative = inhibition [2]: 8.2%
Potency [3]: inactive
activity change, negative = inhibition [4]: -7.29%
activity, negative = inhibition [5]: 1.47%
Potency [6]: > 46 µM
Potency [7]: > 9.22 µM
Potency [8]: inactive
Potency [9]: inactive
outcome [10]: inactive
Potency [11]: inactive
outcome [12]: inactive
Potency ([13]; parasite line A): 10 µM (active)
Potency ([13]; parasite line B): 7.08 µM (active)
Potency (3D7): 8.91 µM (active)
Potency (7G8): 5.01 µM (active)
Potency (AA1029): 10 µM (active)
Potency (AS120): 5.62 µM (active)
Potency (ATS95): 6.31 µM (active)
Potency (C2A): 7.08 µM (active)
Potency (CP185): 11.2 µM (active)
Potency (CP191): 8.91 µM (active)
Potency (CP192): 12 µM (active)
Potency (CP194): 15.1 µM (active)
Potency (CP201): 12 µM (active)
Potency (CP203): 10.7 µM (active)
Potency (CP211): 6.75 µM (active)
Potency (CP215): 9.53 µM (active)
Potency (CP217): 6.31 µM (active)
Potency (CP237): 7.08 µM (active)
Potency (CP238): 12.6 µM (active)
Potency (CP247): 7.94 µM (active)
Potency (CP250): 7.08 µM (active)
Potency (CP252): 10 µM (active)
Potency (CP256): 7.94 µM (active)
